# In the library only some 8.7% were active in any assay of this set; here they are far more common.
# Sfp PPTase inh: qHTS Assay for Inhibitors of Bacillus subtilis Sfp phosphopantetheinyl transferase (PPTase); actives 3.5% (n = 310,000); Biochemical Sfp PPTase activity, qHTS; AID 1490, 2009; Potency, µM, without a hit: largest response in the series, negative = inhibition, most hits filed as inhibitors; 4'-phosphopantetheinyl transferase ffp (Bacillus subtilis), Q9F4F7;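 also: the enzyme is Sfp with the accession as filed and its product quenches rhodamine fluorescence; 0% = enzyme reaction without inhibitor and -100% = no enzyme wells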
#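 Step 1, compound plus 15 nM Sfp-PPTase, 15 min, room temperature. Step 2, add rhodamine-CoA (5 uM) and BHQ-2-YbbR (12.5 uM). Step 3, read 525/598 nm fluorescence at 0 and 30 min.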
# G9a inh: qHTS Assay for Inhibitors of Histone Lysine Methyltransferase G9a. Histone-lysine N-methyltransferase EHMT2 (Homo sapiens), Q96KQ7. G9a H3K9 monomethylation, AlphaScreen, 2 h. Potency, µM (doses to about 102 µM), for inactives: at the highest dose activity, negative = inhibition, most hits filed as inhibitors. actives 8.8% (n = 350,000). AID 504332, 2011; also: % is scaled to controls: 0 for no effect and ±100 for the full control effect; nearly all actives have a fitted effect of over 75% in size
#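 Enzyme 20 nM + cpd, 15 min RT; add b-H3K9 pep 500 nM / SAM 20 uM; 2 h RT; anti-H3K9me1 Ab 0.5 ug/mL + SA donor / anti-rabbit acceptor beads 20 ug/mL each, 10 min; AlphaScreen read.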
# 12-LOX inh: Primary qHTS assay for inhibitors of human arachidonate 12S-lipoxygenase (ALOX12): Round 2. Polyunsaturated fatty acid lipoxygenase ALOX12 (Homo sapiens), P18054. purified 12hLO, xylenol orange hydroperoxide absorbance. Potency, µM (series often up to 108 µM), for the others: top-dose activity change, negative = inhibition, most hits filed as inhibitors. actives 1.1% (n = 580,000). AID 1671190, 2021; also: % is scaled to controls: 0 for no effect and ±100 for the full control effect
#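 Purified human 12hLO (150 nM final) in 25 mM Hepes, 0.01% Triton X-100, pH 7.0 was preincubated 15 min at room temperature with compound. Then 40 uM arachidonic acid was added, 30 min. Hydroperoxide was read by Fe-XO absorbance ratio 573/405 nm.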
# JMJD2A Tudor: qHTS Assay for Inhibitors of JMJD2A-Tudor Domain | AlphaScreen JMJD2A-Tudor / H3K4me3 peptide binding | Potency, µM (doses to about 114 µM), for the others: top-dose activity change, negative = inhibition, most hits filed as inhibitors | actives 4.4% (n = 390,000) | AID 504339, 2011; also: % is scaled to controls: 0 for no effect and ±100 for the full control effect; nearly all actives have a fitted effect of over 50% in size
# BAZ2B block: qHTS Assay for Inhibitors of BAZ2B. Bromodomain adjacent to zinc finger domain protein 2B (Homo sapiens), Q9UIF8. AID 504333, 2011. Potency, µM (titrated, usually from 114 µM), for the others: at the highest dose activity change, negative = inhibition, usual class: inhibitors. actives 4.4% (n = 360,000). AlphaScreen BAZ2B-H3K14Ac peptide displacement; also: % is scaled to controls: 0 for no effect and ±100 for the full control effect; nearly all actives have a fitted effect of over 60% in size
# Target sequence (Q9UIF8 whole entry, looked up, the tested form may be a part): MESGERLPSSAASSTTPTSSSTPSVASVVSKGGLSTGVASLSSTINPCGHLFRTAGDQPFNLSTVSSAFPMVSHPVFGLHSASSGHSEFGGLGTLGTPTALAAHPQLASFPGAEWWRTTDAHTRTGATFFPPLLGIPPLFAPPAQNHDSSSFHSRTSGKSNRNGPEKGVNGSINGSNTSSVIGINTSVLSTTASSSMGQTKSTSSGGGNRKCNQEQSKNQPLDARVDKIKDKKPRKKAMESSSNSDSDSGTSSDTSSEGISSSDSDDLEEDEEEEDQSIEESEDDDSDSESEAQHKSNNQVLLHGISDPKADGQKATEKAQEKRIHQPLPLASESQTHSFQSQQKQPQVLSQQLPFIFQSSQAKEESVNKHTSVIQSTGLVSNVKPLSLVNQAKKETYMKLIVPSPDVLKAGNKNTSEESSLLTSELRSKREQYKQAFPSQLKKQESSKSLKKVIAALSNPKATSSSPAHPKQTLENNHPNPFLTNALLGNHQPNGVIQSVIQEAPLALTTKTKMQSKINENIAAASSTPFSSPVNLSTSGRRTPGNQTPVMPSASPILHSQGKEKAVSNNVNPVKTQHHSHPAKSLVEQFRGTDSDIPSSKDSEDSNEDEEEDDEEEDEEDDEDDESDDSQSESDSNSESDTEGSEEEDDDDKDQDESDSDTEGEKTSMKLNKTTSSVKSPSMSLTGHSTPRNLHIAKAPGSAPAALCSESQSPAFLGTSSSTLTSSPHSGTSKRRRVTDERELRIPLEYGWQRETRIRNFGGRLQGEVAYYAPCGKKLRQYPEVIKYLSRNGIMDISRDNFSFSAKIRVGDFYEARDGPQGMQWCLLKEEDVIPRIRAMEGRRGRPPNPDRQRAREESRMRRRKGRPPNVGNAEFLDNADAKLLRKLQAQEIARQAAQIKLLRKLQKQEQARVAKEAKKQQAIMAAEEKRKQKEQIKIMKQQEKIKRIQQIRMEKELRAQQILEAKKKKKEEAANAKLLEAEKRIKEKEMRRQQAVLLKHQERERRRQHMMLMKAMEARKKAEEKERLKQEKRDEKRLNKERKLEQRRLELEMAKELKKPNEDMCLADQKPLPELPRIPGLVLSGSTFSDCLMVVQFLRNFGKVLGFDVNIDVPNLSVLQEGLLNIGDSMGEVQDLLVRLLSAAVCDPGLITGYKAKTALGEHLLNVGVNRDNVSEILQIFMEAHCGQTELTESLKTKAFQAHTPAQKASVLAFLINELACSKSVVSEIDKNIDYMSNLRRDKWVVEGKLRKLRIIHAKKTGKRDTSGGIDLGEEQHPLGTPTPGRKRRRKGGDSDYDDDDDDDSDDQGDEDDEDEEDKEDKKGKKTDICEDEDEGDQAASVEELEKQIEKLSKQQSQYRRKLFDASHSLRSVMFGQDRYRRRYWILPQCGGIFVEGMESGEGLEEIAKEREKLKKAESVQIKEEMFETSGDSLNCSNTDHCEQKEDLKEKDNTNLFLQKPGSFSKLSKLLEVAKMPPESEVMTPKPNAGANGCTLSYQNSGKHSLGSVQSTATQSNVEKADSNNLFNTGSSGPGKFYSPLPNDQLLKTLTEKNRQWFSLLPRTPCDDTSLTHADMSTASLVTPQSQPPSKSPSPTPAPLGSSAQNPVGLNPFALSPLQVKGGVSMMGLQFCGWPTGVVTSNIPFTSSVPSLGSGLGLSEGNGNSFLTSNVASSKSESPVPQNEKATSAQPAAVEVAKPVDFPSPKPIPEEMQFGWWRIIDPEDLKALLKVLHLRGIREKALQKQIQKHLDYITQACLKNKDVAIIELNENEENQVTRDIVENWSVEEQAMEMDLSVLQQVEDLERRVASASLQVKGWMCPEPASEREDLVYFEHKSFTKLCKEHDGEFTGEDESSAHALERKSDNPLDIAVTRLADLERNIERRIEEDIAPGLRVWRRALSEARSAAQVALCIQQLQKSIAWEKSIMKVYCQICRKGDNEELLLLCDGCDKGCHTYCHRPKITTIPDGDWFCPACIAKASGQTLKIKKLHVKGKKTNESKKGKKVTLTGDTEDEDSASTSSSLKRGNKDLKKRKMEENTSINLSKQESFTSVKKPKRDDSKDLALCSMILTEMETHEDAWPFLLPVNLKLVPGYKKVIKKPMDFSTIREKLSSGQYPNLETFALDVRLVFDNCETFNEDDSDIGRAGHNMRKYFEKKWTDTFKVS
#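 AlphaScreen luminescence quantifies BAZ2B engagement of H3K14Ac peptide; the protein and biotinylated peptide are both at 50 nM final, buffer PBS pH 7.4 with 0.01% Tween-20, all steps at room temperature.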
# HP1b binding inh: HTS for Inhibitors of HP1-beta Chromodomain Interactions with Methylated Histone Tails | Potency, µM (doses to about 114 µM), inactives show top-dose activity change, negative = inhibition, hits mostly inhibitors | Chromobox protein homolog 1 (Homo sapiens), P83916 | actives 0.56% (n = 390,000) | AlphaScreen HP1-beta / biotin-H3K9me3 peptide binding; also: nearly all actives have a fitted effect of over 70% in size
#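 AlphaScreen: HP1-beta (50 nM) preformed 30 min with biotin-H3(1-18)K9me3 peptide (50 nM) in PBS pH 7.4, 0.01% Tween-20. Compound added for 30 min at RT, then streptavidin donor/nickel chelate acceptor beads (10 ug/mL) for 30 min.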
# The depositor's hits bear a star; ? = inconclusive; . = not tested or not shown; ! = not active in a repeat; [ ] = another dose, or the depositor's remark. Calls follow the shape of the dose curve; as a rule, active = well fitted curve in the direction sought with a large enough effect; inconclusive = small, poorly fitted or top-dose-only effect, or another doubt; inactive = no such curve, though single readings can be large; an effect the other way counts as inactive or inconclusive. Potency is read from the fitted curve at half-maximal effect.
SMILES,Sfp PPTase inh,G9a inh,12-LOX inh,JMJD2A Tudor,BAZ2B block,HP1b binding inh
Cc1ccc(S(=O)(=O)n2nc(-c3ccco3)nc2SCc2ccccc2)cc1,-5%,?,?,-29%,?,21%
CN1CCN(C(=O)c2ccc(Cn3cc(Cl)cn3)o2)CC1,5%,71µM*,-6%,-1%,3%,31%
CN(CC(=O)N(C)c1c(N)n(Cc2ccccc2)c(=O)[nH]c1=O)Cc1ccccc1F,.,.,75%,.,.,.
CCn1c(SC2CCOC2=O)nnc1-c1ccc(Cl)cc1 (stereo unspecified),26%,?,-14%,-5%,-18%,46%
CN(CC(=O)Nc1ccc(N2CCOCC2)cc1)C(=O)Cc1ccccc1,.,-4%[12.7 µM],333%,-2%,5%,19%
CC1CCN(S(=O)(=O)c2ccc(NC(=O)C3=COCCO3)cc2)CC1,.,.,3%,.,.,.
Cc1ccc(Nc2nc(-c3sc(NC(=O)c4ccc([N+](=O)[O-])cc4)nc3C)cs2)cc1,6%,.,.,.,45µM*,.
COc1ccc(/C=C/C(=O)CC(=O)/C=C/c2cccc(O)c2OC)cc1O,32µM*!,?,-1%[176 µM],.,.,.
CCN(CC)c1ccc2c(-c3ccc(S(=O)(=O)O)cc3S(=O)(=O)[O-])c3ccc(=[N+](CC)CC)cc-3oc2c1,89µM*,40µM*,.,?,7.9µM*,45µM*
COc1ccc(C)cc1S(=O)(=O)N1CC(C)OC(C)C1 (stereo unspecified),0%,.,-24%,-1%,-1%,23%
Cc1cc(C)c(C)c(OCC(=O)N2CCOCC2)c1,3%,-8%[59 µM],13%,2%,-2%,36%
COc1ccc(C(=O)NCc2n[nH]c(=S)n2-c2ccccc2)cc1OC,56µM*,?,-21%,6.3µM*,0%,11%
CCNc1ccc(Br)cc(C(=O)/C=C/c2c(Cl)cccc2Cl)c1=O,16µM*,4µM*,.,89µM*,25µM*,?
S=c1[nH]nc(CCc2nc3ccccc3[nH]2)n1-c1cccc(Cl)c1,50µM*,-1%[0.501 µM],-29%,45µM*,-8%,20%
Cc1ccc(/C=N/NC(=O)NC23CC4CC(CC(C4)C2)C3)o1,89µM*,.,140%,-35%,19%,?
N#C/C(=C\C1=C(N2CCOCC2)C(=C/c2cccc([N+](=O)[O-])c2)/CC1)C(=O)Nc1ccccc1F,?,2.5µM*,-12%,-33%,1.3µM*,?
Cc1cccc(N(CC(=O)O)CC(=O)O)c1,-24%,11µM*,-1%,-35%,-31%,1%
Cc1cccc(C2c3[nH]c4ccccc4c3CCN2C(=O)c2nn(C)c(=O)c3ccccc23)n1 (stereo unspecified),-1%,.,-6%,?,-33%,?
c1ccc(N2CCN(c3ccccc3)C2c2ccncc2)cc1,79µM*,?,8%[57.4 µM],?,?,7%
O=C(CCc1nc(-c2ccco2)no1)N[C@@H]1CCOC[C@H]1OCC1CCC1,.,.,48%,.,.,.
O=C(O)/C=C/c1nc(-c2ccccc2)n2ccccc12,11%,11µM*,?,-28%,45µM*,6%
O=C(Nc1nnc(S(=O)(=O)N2CCCCC2)s1)c1ccc(Cl)cc1,10%,?,78%,1%,?,42%
CCN(CC)C(CNC(=O)c1nc(-c2ccccc2)oc1C)c1ccccc1 (stereo unspecified),.,.,12%,.,.,.
COc1ccc(-c2ccc3c(c2)S(=O)(=O)c2cccc(C(=O)N4CCN(c5ccccn5)CC4)c2C3=O)cc1OC,.,.,-3%,.,.,.
CC(C)(C)[Si](C)(C)c1c2c(nc3ccc(OCc4ccccc4)cc13)-c1cccc(=O)n1C2,56µM*,.,.,.,.,.
SMILES,Sfp PPTase inh,G9a inh,12-LOX inh,JMJD2A Tudor,BAZ2B block,HP1b binding inh
CN(C(=O)COC(=O)COc1ccc2ccccc2c1)c1c(N)n(Cc2ccccc2)c(=O)[nH]c1=O,.,-37%[12.7 µM],17%,-19%,5%,22%
c1cc2nc(C34CC5CC(CC(C5)C3)C4)[nH]c2cn1,-25%,14µM*,-25%,22µM*,50µM*,?
CC(=O)N1CCC2(CC1)CC(=O)c1ccc(OCC(=O)NC3CCS(=O)(=O)C3)cc1O2 (stereo unspecified),.,.,-8%,.,.,.
COc1cccc(/C=N/NC(=O)CCn2c3ccccc3c3ccccc32)c1,17%,18µM*,2%,8%,-25%,27%
S=c1[nH]nc(COc2ccc(Cl)cc2Cl)n1-c1ccccc1,11%,10µM*,?,-34%,-30%,30%
COc1cnc(-c2ccccn2)nc1Sc1ccc(F)cc1,-5%,-3%,0%,?,28µM*,13%
CNC(=O)c1[nH]cnc1C(=O)Nc1cccc(OC)c1,-24%,?,0%,-26%,50µM*,16%
COC(=O)c1ccc(Cn2c(C)cc(C)[n+]2C)o1,-18%,?,0%[57.4 µM],40µM*,?,21%
Cc1ccccc1C(C)NC(=O)CSc1nc2cc([N+](=O)[O-])ccc2o1 (stereo unspecified),.,.,25µM*,.,.,.
CNC(=O)c1ccc(NC(=O)CN2CCc3cc(OC)c(OC)cc3C2c2cccs2)cc1 (stereo unspecified),.,.,-4%,.,.,.

# Bioassay records: PubChem, National Center for Advancing Translational Sciences (NCATS)
